PubChem BioAssay AID1159580 (chemical genetic matrix, 2015)
“And” between values parts separate entries of the source, which are not always exact repeats. Identical values can stand only once. Out of some 5,500 compounds screened, about 2,000 (36%) were called active. Not shown: some 18% with an inconclusive outcome. Rule as the data show it: active = normalized growth mostly below about 0.91 (no sharp cut-off); inconclusive = no clear call, values can overlap the other calls; inactive = mostly above about 0.92. Some of the results follow.

Assay: chemical genetic growth profiling, strain panel (AID 1159580);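 also: tested at 20 µM; growth read once vehicle control cultures reached saturation at 30 °C; 1 = growth at the plate median or of vehicle wells; lower values mean less growth of the strain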
Conditions: growth OD

Measured: normalized growth

COc1ccccc1N1CCN(CCCNc2cc(=O)n(C)c(=O)n2C)CC1
inactive: S. cerevisiae deletion strains, locus YJR043C, strain POL32, hits give low values 1.01 | S. cerevisiae deletion strains, locus YJR075W, strain HOC1, hits give low values 0.991 | S. cerevisiae deletion strains, locus YKL009W, strain mrt4, hits give low values 0.976 | S. cerevisiae deletion strains, locus YKL068W, hits give low values 0.978 | S. cerevisiae deletion strains, locus YKL085W, strain MDH1 (second series), hits give low values 0.985 | S. cerevisiae deletion strains, locus YKL085W, strain MDH1, hits give low values 0.985 | S. cerevisiae deletion strains, locus YKL160W, strain elf1, hits give low values 0.995 | S. cerevisiae deletion strains, locus YKL190W, strain CNB1, hits give low values 0.986 | S. cerevisiae deletion strains, locus YKR001C, strain vps1, hits give low values 0.982 | S. cerevisiae deletion strains, locus YKR026C, strain gcn3, hits give low values 1.02 | S. cerevisiae deletion strains, locus YKR091W, strain srl3, hits give low values 1.01 | S. cerevisiae deletion strains, locus YLL001W, strain dnm1, hits give low values 1.02 | S. cerevisiae deletion strains, locus YLL026W, hits give low values 1.01 | S. cerevisiae deletion strains, locus YLL041C, strain sdh2, hits give low values 1.01 | S. cerevisiae deletion strains, locus YLR027C, strain aat2, hits give low values 1.01 | S. cerevisiae deletion strains, locus YLR039C, strain RIC1, hits give low values 0.937 | S. cerevisiae deletion strains, locus YLR058C, strain SHM2, hits give low values 0.974 | S. cerevisiae deletion strains, locus YLR102C, strain apc9, hits give low values 0.988 | S. cerevisiae deletion strains, locus YLR221C, strain rsa3, hits give low values 1.01 | S. cerevisiae deletion strains, locus YLR258W, strain gsy2, hits give low values 1.02 | S. cerevisiae deletion strains, locus YLR262C, strain YPT6 (second series), hits give low values 1.03 | S. cerevisiae deletion strains, locus YLR262C, strain YPT6, hits give low values 0.857 | S. cerevisiae deletion strains, locus YLR268W, strain sec22, hits give low values 0.982 | S. cerevisiae deletion strains, locus YLR320W, strain mms22, hits give low values 1.02 | S. cerevisiae deletion strains, locus YLR330W, strain CHS5, hits give low values 0.982 | S. cerevisiae deletion strains, locus YLR342W, strain FKS1 (second series), hits give low values 1.03 | S. cerevisiae deletion strains, locus YLR342W, strain FKS1, hits give low values 1.01 | S. cerevisiae deletion strains, locus YLR357W, strain rsc2, hits give low values 1.03 | S. cerevisiae deletion strains, locus YLR370C, strain arc18, hits give low values 1.03 | S. cerevisiae deletion strains, locus YLR371W, strain rom2, hits give low values 1 | S. cerevisiae deletion strains, locus YLR384C, strain iki3, hits give low values 1.02 | S. cerevisiae deletion strains, locus YLR418C, strain cdc73, hits give low values 0.97 | S. cerevisiae deletion strains, locus YML016C, strain PPZ1, hits give low values 0.983 | S. cerevisiae deletion strains, locus YML032C, strain rad52, hits give low values 1.01 | S. cerevisiae deletion strains, locus YML120C, strain ndi1, hits give low values 1 | S. cerevisiae deletion strains, locus YML124C, strain tub3, hits give low values 0.997 | S. cerevisiae deletion strains, locus YMR058W, strain fet3, hits give low values 1.01 | S. cerevisiae deletion strains, locus YMR078C, strain ctf18, hits give low values 0.981 | S. cerevisiae deletion strains, locus YMR125W, strain sto1, hits give low values 1.01 | S. cerevisiae deletion strains, locus YMR129W, hits give low values 1.02 | S. cerevisiae deletion strains, locus YMR205C, strain PFK2, hits give low values 1.01 | S. cerevisiae deletion strains, locus YMR223W, strain ubp8, hits give low values 1 | S. cerevisiae deletion strains, locus YMR231W, strain pep5, hits give low values 1.02 | S. cerevisiae deletion strains, locus YMR263W, strain SAP30, hits give low values 0.975 | S. cerevisiae deletion strains, locus YMR307W, strain GAS1, hits give low values 0.969 and 1.01 | S. cerevisiae deletion strains, locus YNL067W, strain RPL9B, hits give low values 0.977 | S. cerevisiae deletion strains, locus YNL071W, strain lat1, hits give low values 1.02 | S. cerevisiae deletion strains, locus YNL128W, strain TEP1, hits give low values 0.983 and 1.01 | S. cerevisiae deletion strains, locus YNL153C, strain GIM3, hits give low values 0.977 | S. cerevisiae deletion strains, locus YNL175C, strain NOP13, hits give low values 1 | S. cerevisiae deletion strains, locus YNL197C, strain WHI3, hits give low values 1 | S. cerevisiae deletion strains, locus YNL209W, strain ssb2, hits give low values 1.01 | S. cerevisiae deletion strains, locus YNL224C, strain SQS1, hits give low values 1 | S. cerevisiae deletion strains, locus YNL233W, strain BNI4, hits give low values 0.986 | S. cerevisiae deletion strains, locus YNL248C, strain rpa49, hits give low values 1 | S. cerevisiae deletion strains, locus YNL250W, strain rad50, hits give low values 0.983 | S. cerevisiae deletion strains, locus YNL271C, strain bni1, hits give low values 0.992 | S. cerevisiae deletion strains, locus YNL298W, strain CLA4, hits give low values 0.982 | S. cerevisiae deletion strains, locus YNL307C, strain MCK1, hits give low values 1.01 | S. cerevisiae deletion strains, locus YNL322C, strain KRE1 (second series), hits give low values 1.01 | S. cerevisiae deletion strains, locus YNL322C, strain KRE1, hits give low values 0.977 and 1.02 | S. cerevisiae deletion strains, locus YNR049C, strain mso1, hits give low values 1.02 | S. cerevisiae deletion strains, locus YNR052C, strain pop2, hits give low values 0.997 | S. cerevisiae deletion strains, locus YOL006C, strain TOP1, hits give low values 0.959 | S. cerevisiae deletion strains, locus YOL012C, strain htz1 0.738 | S. cerevisiae deletion strains, locus YOL147C, strain pex11, hits give low values 0.992 | S. cerevisiae deletion strains, locus YOR001W, strain rrp6, hits give low values 1.02 | S. cerevisiae deletion strains, locus YOR061W, strain CKA2, hits give low values 0.963 | S. cerevisiae deletion strains, locus YOR069W, strain VPS5, hits give low values 0.995 | S. cerevisiae deletion strains, locus YOR070C, strain gyp1, hits give low values 1.01 | S. cerevisiae deletion strains, locus YOR080W, strain dia2, hits give low values 1.01 | S. cerevisiae deletion strains, locus YOR083W, strain WHI5 (second series), hits give low values 0.992 | S. cerevisiae deletion strains, locus YOR083W, strain WHI5, hits give low values 0.989 | S. cerevisiae deletion strains, locus YOR106W, strain vam3, hits give low values 1.01 | S. cerevisiae deletion strains, locus YOR136W, strain idh2, hits give low values 0.997 | S. cerevisiae deletion strains, locus YOR144C, strain elg1, hits give low values 0.996 | S. cerevisiae deletion strains, locus YOR184W, strain ser1, hits give low values 1 | S. cerevisiae deletion strains, locus YOR265W, strain rbl2, hits give low values 1.01 | S. cerevisiae deletion strains, locus YOR270C, strain vph1, hits give low values 1.03 | S. cerevisiae deletion strains, locus YOR290C, strain snf2, hits give low values 1 | S. cerevisiae deletion strains, locus YOR316C, strain cot1, hits give low values 0.988 | S. cerevisiae deletion strains, locus YPL051W, strain arl3, hits give low values 1.01 | S. cerevisiae deletion strains, locus YPL055C, strain LGE1, hits give low values 0.965 | S. cerevisiae deletion strains, locus YPL078C, strain atp4, hits give low values 1.03 | S. cerevisiae deletion strains, locus YPL106C, strain sse1, hits give low values 1.01 | S. cerevisiae deletion strains, locus YPL240C, strain hsp82, hits give low values 1.03 | S. cerevisiae deletion strains, locus YPL241C, strain CIN2, hits give low values 1 and 0.997 | S. cerevisiae deletion strains, locus YPR119W, strain clb2, hits give low values 0.999 | S. cerevisiae deletion strains, locus YPR141C, strain kar3, hits give low values 0.967 | S. cerevisiae deletion strains, locus YPR163C, strain tif3, hits give low values 1 | S. cerevisiae deletion strains, locus YPR167C, strain met16, hits give low values 0.984 | S. cerevisiae deletion strains, strain wtn01, hits give low values 0.991 | S. cerevisiae strains, strain wild type, hits give low values 0.997
